A number with no mark means an inactive call. The source made the active and inactive calls. Rule as the data show it: active = inhibition score above about 11; inactive = the rest.

A short description of the experiment: yeast proliferation inhibition, dose response, BY4741, OD595, 24 h (AID 489042). To be noted: S. cerevisiae BY4741 growth, hits give high values.
Consider `C[C@]12CCC3C(CC[C@H]4C[C@H](O)CC[C@]34C)C1C[C@@H](CCCCl)[C@@H]2O` (stereo not given in full), for which the inhibition score is 10.
Next, `C=C1C(O)[C@@H]2O[C@]3(CC[C@H](/C=C/C(C)[C@@H]4CC(C)=CC5(O[C@H](C[C@@](C)(O)C(=O)O)CCC5O)O4)O3)CC[C@H]2O[C@@H]1C(O)CC(C)[C@H]1OC2(CCCCO2)CCC1C` (stereo not given in full): 21 (active); `CNc1ccc2nc3ccccc3[n+](C)c2c1`: 0; `Cn1c(=O)[nH]c2nncnc2c1=O`: 0.
Next, `Oc1cccc2nc3ccccc3nc12`: 21 (active); `O=c1[nH]c(O)c(C=Nc2ccc(F)c(Cl)c2)c(=O)[nH]1`: 0.
On to `C[C@]12CCC3C(CC[C@H]4C[C@H](O)CC[C@]34C)C1CCC2=O` (stereo not given in full), for which the inhibition score was 0.
Consider `Cn1c(O)c(C(=Nc2ccc(F)cc2)c2ccccc2Cl)c(=O)n(C)c1=O`, for which the inhibition score was 10.
In the case of `C[C@]12CCC3C(CC[C@H]4C[C@@H](O)CC[C@]34C)C1CC[C@@H]2OC(=O)[C@H](N)CCCCN` (stereo not given in full), the inhibition score is 0.
With `C#C[C@]1(O)[C@H](O)CC2C3CC[C@H]4C[C@@H](O)CC[C@]4(C)C3CC[C@@]21C` (stereo not given in full), the inhibition score is 0.
For `CC(=O)O[C@H]1CCC2C3CC[C@H]4[C@@H](O)[C@H](O)CC[C@]4(C)C3CC[C@@]21C` (stereo not given in full), the inhibition score is 0.
Take `OCC[n+]1c2ccccc2nc2ccc(N3CCOCC3)cc21`: the inhibition score was 0.
For the molecule `C[C@]12CCC3C(CC[C@H]4C[C@@H](O)CC[C@]34C)[C@H]1CC[C@H]2O` (stereo not given in full), the inhibition score was 0.
For `Nc1cc2nc3ccccc3nc2cc1N` the value was 0.
For `C[n+]1c2ccccc2nc2ccc(NCCO)cc21` the value was 0.
